Laboratory results from PubChem BioAssay AID1159580 (chemical genetic matrix, 2015).
Screen size: about 5,500 compounds; about 2,000 (36%) were called active. Roughly 18% stayed inconclusive and do not appear here. No stated cut-off is given here; in the data, active means normalized growth mostly below about 0.91 (no sharp cut-off); inconclusive means no clear call, values can overlap the other calls; inactive means mostly above about 0.92. The list shows a part of the results.

Experiment: chemical genetic growth profiling, strain panel (AID 1159580);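 further: tested at 20 µM; growth read once vehicle control cultures reached saturation at 30 °C; 1 = growth at the plate median or of vehicle wells; lower values mean less growth of the strain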
Details: growth OD

Measured: normalized growth

Cc1cc(O)c(C=O)c2c1C(=O)Oc1c(COC(=O)/C=C/C(=O)O)c(O)c(C(=O)O)c(C)c1O2
active: S. cerevisiae deletion strains, locus YLL001W, strain dnm1, hits give low values 0.888 | S. cerevisiae deletion strains, locus YLR357W, strain rsc2, hits give low values 0.841 | S. cerevisiae deletion strains, locus YMR058W, strain fet3, hits give low values 0.311 | S. cerevisiae deletion strains, locus YNL209W, strain ssb2, hits give low values 0.804 | S. cerevisiae deletion strains, locus YOR106W, strain vam3, hits give low values 0.709 | S. cerevisiae deletion strains, locus YOR270C, strain vph1, hits give low values 0.503 | S. cerevisiae deletion strains, locus YPL051W, strain arl3, hits give low values 0.831 | S. cerevisiae strains, strain wild type, hits give low values 0.874
inactive: S. cerevisiae deletion strains, locus YJR043C, strain POL32, hits give low values 0.954 | S. cerevisiae deletion strains, locus YJR066W, strain TOR1, hits give low values 0.931 | S. cerevisiae deletion strains, locus YJR075W, strain HOC1, hits give low values 0.962 | S. cerevisiae deletion strains, locus YKL009W, strain mrt4, hits give low values 0.974 | S. cerevisiae deletion strains, locus YKL068W, hits give low values 0.993 | S. cerevisiae deletion strains, locus YKL085W, strain MDH1 (second series), hits give low values 0.991 | S. cerevisiae deletion strains, locus YKL085W, strain MDH1, hits give low values 0.991 | S. cerevisiae deletion strains, locus YKL160W, strain elf1, hits give low values 0.992 | S. cerevisiae deletion strains, locus YKR001C, strain vps1, hits give low values 0.921 | S. cerevisiae deletion strains, locus YKR026C, strain gcn3, hits give low values 0.985 | S. cerevisiae deletion strains, locus YKR091W, strain srl3, hits give low values 1.01 | S. cerevisiae deletion strains, locus YLL026W, hits give low values 1.01 | S. cerevisiae deletion strains, locus YLL041C, strain sdh2, hits give low values 1 | S. cerevisiae deletion strains, locus YLR027C, strain aat2, hits give low values 0.982 | S. cerevisiae deletion strains, locus YLR039C, strain RIC1, hits give low values 0.933 | S. cerevisiae deletion strains, locus YLR058C, strain SHM2, hits give low values 0.937 | S. cerevisiae deletion strains, locus YLR102C, strain apc9, hits give low values 0.991 | S. cerevisiae deletion strains, locus YLR113W, strain HOG1, hits give low values 0.984 | S. cerevisiae deletion strains, locus YLR221C, strain rsa3, hits give low values 0.946 | S. cerevisiae deletion strains, locus YLR258W, strain gsy2, hits give low values 0.987 | S. cerevisiae deletion strains, locus YLR262C, strain YPT6 (second series), hits give low values 0.877 | S. cerevisiae deletion strains, locus YLR262C, strain YPT6, hits give low values 0.936 | S. cerevisiae deletion strains, locus YLR268W, strain sec22, hits give low values 0.924 | S. cerevisiae deletion strains, locus YLR320W, strain mms22, hits give low values 0.959 | S. cerevisiae deletion strains, locus YLR330W, strain CHS5, hits give low values 0.971 | S. cerevisiae deletion strains, locus YLR342W, strain FKS1 (second series), hits give low values 0.98 | S. cerevisiae deletion strains, locus YLR342W, strain FKS1, hits give low values 0.968 | S. cerevisiae deletion strains, locus YLR370C, strain arc18, hits give low values 0.967 | S. cerevisiae deletion strains, locus YLR371W, strain rom2, hits give low values 0.943 | S. cerevisiae deletion strains, locus YLR384C, strain iki3, hits give low values 0.996 | S. cerevisiae deletion strains, locus YLR418C, strain cdc73, hits give low values 0.883 | S. cerevisiae deletion strains, locus YML016C, strain PPZ1, hits give low values 0.957 | S. cerevisiae deletion strains, locus YML032C, strain rad52, hits give low values 1.01 | S. cerevisiae deletion strains, locus YML120C, strain ndi1, hits give low values 1 | S. cerevisiae deletion strains, locus YML124C, strain tub3, hits give low values 0.996 | S. cerevisiae deletion strains, locus YMR078C, strain ctf18, hits give low values 0.986 | S. cerevisiae deletion strains, locus YMR125W, strain sto1, hits give low values 1.08 | S. cerevisiae deletion strains, locus YMR129W, hits give low values 1.01 | S. cerevisiae deletion strains, locus YMR205C, strain PFK2, hits give low values 0.998 | S. cerevisiae deletion strains, locus YMR223W, strain ubp8, hits give low values 0.961 | S. cerevisiae deletion strains, locus YMR231W, strain pep5, hits give low values 0.94 | S. cerevisiae deletion strains, locus YMR307W, strain GAS1, hits give low values 0.72 | S. cerevisiae deletion strains, locus YNL067W, strain RPL9B, hits give low values 0.92 | S. cerevisiae deletion strains, locus YNL071W, strain lat1, hits give low values 1 | S. cerevisiae deletion strains, locus YNL183C, strain NPR1, hits give low values 0.931 | S. cerevisiae deletion strains, locus YNL233W, strain BNI4, hits give low values 0.967 | S. cerevisiae deletion strains, locus YNL248C, strain rpa49, hits give low values 1.01 | S. cerevisiae deletion strains, locus YNL250W, strain rad50, hits give low values 0.956 | S. cerevisiae deletion strains, locus YNL271C, strain bni1, hits give low values 0.954 | S. cerevisiae deletion strains, locus YNL298W, strain CLA4, hits give low values 0.966 | S. cerevisiae deletion strains, locus YNL307C, strain MCK1, hits give low values 0.98 | S. cerevisiae deletion strains, locus YNL322C, strain KRE1 (second series), hits give low values 1.04 | S. cerevisiae deletion strains, locus YNR049C, strain mso1, hits give low values 0.995 | S. cerevisiae deletion strains, locus YNR052C, strain pop2, hits give low values 0.963 | S. cerevisiae deletion strains, locus YOL012C, strain htz1 0.751 | S. cerevisiae deletion strains, locus YOL147C, strain pex11, hits give low values 0.994 | S. cerevisiae deletion strains, locus YOR001W, strain rrp6, hits give low values 0.961 | S. cerevisiae deletion strains, locus YOR061W, strain CKA2, hits give low values 0.95 | S. cerevisiae deletion strains, locus YOR069W, strain VPS5, hits give low values 0.976 | S. cerevisiae deletion strains, locus YOR070C, strain gyp1, hits give low values 0.988 | S. cerevisiae deletion strains, locus YOR080W, strain dia2, hits give low values 1.02 | S. cerevisiae deletion strains, locus YOR083W, strain WHI5, hits give low values 0.937 | S. cerevisiae deletion strains, locus YOR136W, strain idh2, hits give low values 0.988 | S. cerevisiae deletion strains, locus YOR144C, strain elg1, hits give low values 0.993 | S. cerevisiae deletion strains, locus YOR184W, strain ser1, hits give low values 0.946 | S. cerevisiae deletion strains, locus YOR231W, strain MKK1, hits give low values 0.953 | S. cerevisiae deletion strains, locus YOR265W, strain rbl2, hits give low values 0.964 | S. cerevisiae deletion strains, locus YOR290C, strain snf2, hits give low values 0.869 | S. cerevisiae deletion strains, locus YOR316C, strain cot1, hits give low values 0.989 | S. cerevisiae deletion strains, locus YPL078C, strain atp4, hits give low values 0.925 | S. cerevisiae deletion strains, locus YPL106C, strain sse1, hits give low values 0.942 | S. cerevisiae deletion strains, locus YPL240C, strain hsp82, hits give low values 1.01 | S. cerevisiae deletion strains, locus YPL256C, strain CLN2, hits give low values 1.01 | S. cerevisiae deletion strains, locus YPR119W, strain clb2, hits give low values 0.991 | S. cerevisiae deletion strains, locus YPR141C, strain kar3, hits give low values 0.96 | S. cerevisiae deletion strains, locus YPR163C, strain tif3, hits give low values 0.987 | S. cerevisiae deletion strains, locus YPR167C, strain met16, hits give low values 0.998 | S. cerevisiae deletion strains, strain wtn01, hits give low values 0.945
